From the supplement of paper PMC3334620
In all, about 33,000 sequences were measured (“E-score (-0.5 to 0.5)”: median about -0.011, highest 2% from about 0.28 on). The sample holds the highest values, similar sequences and a random draw of the others, so the mix is not that of the screen.

Each sequence was assayed against T1, Gcr1 (UniProt P07261) (assay: PBM E-score (8-mer binding enrichment) (E-score (-0.5 to 0.5)); higher = stronger / more preferred TF binding). Settings: protein concentration: 100 nM; construct: GST-full length.
T1 sequence: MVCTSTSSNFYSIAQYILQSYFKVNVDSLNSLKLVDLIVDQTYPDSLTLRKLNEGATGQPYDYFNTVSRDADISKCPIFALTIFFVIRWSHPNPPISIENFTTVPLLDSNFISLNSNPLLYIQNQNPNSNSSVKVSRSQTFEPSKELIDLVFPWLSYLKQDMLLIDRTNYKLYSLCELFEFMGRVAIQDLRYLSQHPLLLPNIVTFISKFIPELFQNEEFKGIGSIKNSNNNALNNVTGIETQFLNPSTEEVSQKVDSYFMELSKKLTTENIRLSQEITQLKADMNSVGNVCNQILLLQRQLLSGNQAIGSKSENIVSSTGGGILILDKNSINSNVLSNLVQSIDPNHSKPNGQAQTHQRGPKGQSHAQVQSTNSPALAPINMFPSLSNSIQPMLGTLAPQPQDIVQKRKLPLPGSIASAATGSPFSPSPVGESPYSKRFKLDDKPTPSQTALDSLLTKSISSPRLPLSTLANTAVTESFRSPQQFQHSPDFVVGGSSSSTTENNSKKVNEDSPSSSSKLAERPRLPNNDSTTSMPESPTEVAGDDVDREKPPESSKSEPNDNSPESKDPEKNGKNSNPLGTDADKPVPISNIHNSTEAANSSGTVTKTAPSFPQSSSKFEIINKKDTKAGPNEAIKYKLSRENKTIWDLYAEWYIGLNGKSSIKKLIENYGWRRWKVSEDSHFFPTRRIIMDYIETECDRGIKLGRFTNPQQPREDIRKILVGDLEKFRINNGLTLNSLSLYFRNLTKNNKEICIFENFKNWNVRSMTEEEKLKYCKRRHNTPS
Experimental: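 Universal 'all 10-mer' protein binding microarrays (Agilent AMADID 015681) probed with GST-tagged S. cerevisiae TFs (full-length or DBD) made by in vitro transcription/translation (PURExpress), about 100-200 nM. Bound TF was detected with fluorescent anti-GST. Each ungapped 8-mer (which stands for itself and its reverse complement) is scored by the PBM enrichment score (E-score), a modified Wilcoxon-Mann-Whitney statistic from -0.5 to +0.5, computed with the Universal PBM Analysis Suite. Scale: above 0.35 generally sequence-specific binding.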

Sequence | PBM E-score
ATATCCCA | 0.116
CAGCCATA | 0.022
GCTGCGTA | 0.286
CGGCGCGC | 0.193
CTGGCTTC | 0.362
GCGGCACC | 0.324
ATGGAAGA | -0.0302
GGACGCCC | 0.441
ATGGAACC | 0.294
CAGAAGAA | 0.212
GGGGATAC | 0.0984
GGAACCCA | 0.394
CTCCGGGA | 0.00075
TGGGCAAA | -0.213
CGGATCGC | -0.0306
AGCTGCTA | 0.226
TCCAAAAA | 0.253
CGCCAAAG | 0.0195
ACTGGAGC | 0.0795
ATAGTGGC | 0.32
CCCGTTAG | 0.0113
GAACCCAA | 0.167
ACTCATAA | -0.0566
GGGGGCGA | -0.0875
AATGCTAA | 0.206

Sequence | PBM E-score
CATACGCA | 0.0448
ATACTGCA | 0.0345
AACCTGTA | 0.211
AATAAGAA | 0.328
CCCCACAG | -0.0776
GAGATTCC | 0.363
ATGATACG | 0.107
CAGATTCG | 0.037
ACTGCTAT | -0.225
ATCATAGG | 0.0674
ACAAGATC | 0.0465
ATCACTCC | -0.0513
CTGGCATA | 0.0454
GAGCATCA | -0.0695
CTCCGCAA | 0.0291
AGACGCTA | 0.293
CAAGACGC | 0.238
CTATGCTA | -0.075
CGCCATAC | 0.127
CTGGACGC | 0.412
AACTTCCG | 0.267
AACAGTGC | -0.142
CGCATAAA | 0.0544
AACTGGAA | 0.342
CGAAGCCC | 0.268

Sequence | PBM E-score
TCCACTAA | 0.418
TATTTAAA | 0.243
GTTAAAAC | -0.0162
AGGCGTGA | -0.191
GCGCTGCC | 0.0863
CGTTCCTA | 0.15
CCCCAGAA | 0.288
AATTTGTC | -0.00767
ATGCTAGG | -0.0494
CGCTCCGA | -0.0796
AAGTGAAC | -0.0708
TCACCCAA | -0.00294
GACTTCAA | -0.0566
GAGTCCTA | 0.0444
AGCGCCCC | 0.153
ACATATCA | 0.129
CAAGGAAC | 0.0885
CAGAAGCA | 0.0126
GCCAAAAA | 0.288
ACCCCGCC | 0.0633
ACGCTTCC | 0.313
GCTTCCCA | 0.386
TCAACTAA | -0.00686
AAAAATTC | 0.0187
ATCCTAAA | 0.211

Sequence | PBM E-score
GGTTGCCA | 0.377
CACTCCAG | 0.0875
CCATCCGG | -0.0299
AATCCAAA | 0.205
GATGCTGA | 0.312
CAAAGGCG | -0.134
AAGGCTGA | -0.141
AGCTGCCA | 0.385
TCCACAAA | 0.288
AATAGTGG | 0.425
GCTATTTA | -0.162
AGAAGCAG | 0.174
TTCGCCAA | 0.0203
CGCCGCAC | 0.0199
GCGCCCAA | 0.18
AGATGCCC | 0.108
GCAAAGAA | 0.00261
GAGGCGCC | 0.302
AACCTAAA | 0.294
GCCTCTCA | -0.0769
AGCCACAA | 0.15
TGGAGCCA | 0.205
TGAGCCCA | 0.0335
AGATGCCG | 0.273
CGCCTGAA | 0.143

Sequence | PBM E-score
CAGATTCC | 0.388
CGAGCTTA | -0.185
AGCTGGCA | 0.0163
CAAGCCGC | -0.00721
ATTAGGAG | 0.26
ATGTGGTC | -0.0553
CATCTTGG | -0.102
CTAGACGC | 0.0428
AGCACCCT | 0.277
GCTTCCCC | 0.341
ATTTCGGA | 0.285
AGGGCTTA | -0.262
CCCGGACG | -0.0526
ATAGGATG | 0.333
AAAGTGGA | 0.24
CGCAGCGA | 0.22
CAAGCTGA | -0.139
AAGATTAA | 0.233
AAGCATCA | -0.0253
CCGGCATA | 0.0787
TCAGGCCA | -0.118
CAAGAAGA | 0.354
CCAAGGTC | -0.0561
AAGCGTCG | 0.0188
AGGCAATC | -0.245

Sequence | PBM E-score
ATGGCCCG | -0.309
CAAGAATA | 0.19
ATTACTGC | -0.0604
ACCTCCAT | -0.24
GATATTGC | 0.00295
CAAAATTC | 0.306
ACCACTAG | 0.267
CCAGGAAG | 0.166
CCGCTAGA | -0.00443
ACGCCTCA | -0.137
TCAAAACA | 0.0365
CGGCAACA | 0.206
ATTCCGAA | 0.147
AACATGTG | 0.141
TCACTGGA | 0.219
GAAGCGCA | 0.129
GCGAAGCC | 0.1
CAGATAGA | 0.0277
AGGGCACC | 0.13
ATAGGTCG | 0.0752
AGTCTAGC | 0.0246
CCTTGATA | -0.0119
CGGGATAA | 0.0532
AGCTTCTG | 0.245
CTGGCTGA | -0.225

Sequence | PBM E-score
ACACGTGG | 0.0635
ATAATTGC | -0.00448
AAAAGTGA | 0.0915
ATCGTGGC | -0.103
ATAGGAAC | 0.319
GACTGGAC | 0.0539
CGTTCATA | -0.0211
AGATTTCG | 0.113
AGCCAGAA | 0.13
GTCCACGA | -0.0295
ACTACGGG | 0.00638
GATAGGAA | 0.208
ATGGCTTA | 0.0216
AGCAGCTC | 0.16
AACAGGAC | 0.162
CTGATAAG | 0.0222
ACGGCTGC | -0.014
ATTTATGC | 0.0089
ATCCGGAA | 0.26
GCCAGCGA | -0.0966
AAGTAGAA | 0.0726
GGCTGCCA | 0.418
GGACGCCA | 0.418
ACAGGATC | 0.197
ACACAATA | 0.0111

Sequence | PBM E-score
AAGTGGTA | 0.176
CGCGCCTA | 0.258
ACTCGCCG | -0.00848
CAGGTATA | -0.0414
ATCCGGAT | 0.286
AGGGTGCA | -0.0715
AACGGAGG | -0.167
CACCAAGG | 0.0974
CAATTTGG | 0.222
CCCGACGG | -0.158
AAGAAGAT | 0.338
GGCTGCTA | 0.318
CTATTTAA | 0.309
ACATTCCT | 0.0561
GAGCACCA | 0.207
AGAGGATA | -0.0247
CCCATTTC | -0.0272
AAGACGCG | 0.278
CCGTTAGG | 0.0609
GGCACCCC | 0.322
CGTGGATC | 0.00349
CGAGTCCC | 0.168
GGAAGTTA | 0.339
ATTAGGCA | 0.00576
TAAAGAGA | 0.0201

Sequence | PBM E-score
AGCCACTG | 0.11
GGCTGCAA | 0.128
CTGGAATC | 0.407
AAGTGGTG | 0.281
AAAGCCAA | 0.0021
AAGGATGC | 0.313
ACACGCAG | 0.323
CCCGAGAC | 0.0132
ATGGATGA | -0.0514
CATGGAAG | -0.0984
CGCTTCAG | 0.0898
CCACCCAC | -0.0236
AGCCCCTA | -0.0303
TGAACCCA | 0.0317
GCGGCAAC | 0.0813
GCATCCCA | 0.309
TGGACAAA | 0.0886
GGTCGATA | -0.135
AGCTGCCT | 0.32
AAAGGACG | 0.025
AGGTTGCA | 0.125
